D3 antag: antagonists of human D3 dopamine receptor; hit rate 2.5% among 360,000; AID 652054; max response, negative = inhibition, %; P35462; D3R cells, DiscoveRx beta-arrestin luminescence, antagonist mode; hits give low values; in the data active = max response below about -50%; inconclusive = no clear call, values can overlap the other calls; also: % is scaled to controls: 0 for no effect and ±100 for the full control effect
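Cells plated overnight at 1500 cells/well, then exposed to library compounds with dopamine controls for 90 minutes at 37 degrees C. DiscoveRx reagent added for 30–60 minutes at room temperature; luminescence read, quantitative HTS format.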
D1 ag: activates the human D1 dopamine receptor; P21728; HEK293 T-REx D1 cells, calcium flux, agonist mode; activation, % at 2 µM; hit rate 1% among 360,000; in the data active = activation above about 30%; also: 0% is about no effect
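Agonism was scored from calcium flux recorded over 180 s (1 read/s) after pintool compound addition, following a 10-cycle baseline. Cells were inducible force-coupled HEK293 TREx D1, plated overnight at 30 C and loaded with no-wash calcium dye.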
ERG-DNA inh: ERG Ets/DNA interaction inhibition | hit rate 0.028% among 370,000 | P11308 | fluorescence polarization, His-ERG Ets domain / labelled DNA | Potency, µM (doses to about 76.9 µM), without a hit: at the top dose FP activity, negative = inhibition, hits mostly inhibitors; active = well fitted inhibition curve with a large enough effect in the polarisation, with a control signal flat; inconclusive = small, poorly fitted or top-dose-only effect, or effect the other way, or a change in a side signal; inactive = no such curve, though single readings can be large or run the other way; the % refers to the polarisation;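 also: polarization taken with two DNA probes labelled with fluorescein and Texas red; potency is read from the fitted curve at half-maximal effect; % of control where 0% means no effect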
Target sequence (P11308 whole entry, looked up, the tested form may be a part): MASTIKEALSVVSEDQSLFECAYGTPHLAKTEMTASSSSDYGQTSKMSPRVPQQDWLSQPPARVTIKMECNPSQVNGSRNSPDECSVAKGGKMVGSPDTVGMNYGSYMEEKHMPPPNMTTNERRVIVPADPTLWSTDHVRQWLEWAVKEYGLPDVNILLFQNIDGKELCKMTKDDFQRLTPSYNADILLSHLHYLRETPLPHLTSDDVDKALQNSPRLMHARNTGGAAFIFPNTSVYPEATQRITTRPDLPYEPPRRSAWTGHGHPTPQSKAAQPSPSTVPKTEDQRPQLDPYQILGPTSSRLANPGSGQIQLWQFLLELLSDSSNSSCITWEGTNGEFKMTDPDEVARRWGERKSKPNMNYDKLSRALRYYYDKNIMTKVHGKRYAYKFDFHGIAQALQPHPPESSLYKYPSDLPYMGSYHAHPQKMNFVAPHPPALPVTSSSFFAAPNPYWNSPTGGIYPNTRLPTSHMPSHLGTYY
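His-tagged ERG Ets domain (1 uM in the protein solution; 300mM KCl, 50mM Tris-HCl, 1mM EDTA, 1mM DTT, pH 7.5) received compound, then a probe mix of 5 nM fluorescein-DNA and 100nM Texas-615-DNA. Fluorescence polarization was read for both dyes.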
D1 antagonist: human D1 dopamine receptor antagonism | P21728 | activity change, negative = inhibition, % at 10 µM | hit rate 3.2% among 360,000 | HEK293 TREx D1 cells, calcium flux, dopamine EC80; hits give low values | AID 504652; in the data active = activity change below about -30%; also: % is scaled to controls: 0 for no effect and ±100 for the full control effect
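Compound effects on dopamine-evoked calcium signalling were measured in tetracycline-induced HEK293 Trex D1 cells. Dopamine at EC80 followed a 180 s compound pre-read, and fluorescence was tracked kinetically for 180 s more.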
DRD3 agonist: D3 dopamine receptor (human) agonism. max activation, %. AID 652048. D3R DiscoveRx beta-arrestin cells, luminescence, 90 min. hit rate 0.58% among 410,000. P35462; in the data active = max activation above about 30%; also: 0% is about no effect
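Agonist-mode cell screen: cells plated at 1500/well and incubated overnight at 37 °C, then exposed to library compounds for 90 min at 37 °C. Detection reagent was added for 30–60 min at room temperature, and luminescence was read.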
D1 PAM: enhances dopamine response at the human D1 receptor | P21728 | HEK293 TREx D1 cells, calcium flux, dopamine EC20 potentiation | potentiation, % at 10 µM | hit rate 0.036% among 360,000 | AID 504651; in the data active = potentiation above about 30%; also: 0% is about no effect
Starred values were filed as active, the others as inactive; ? = inconclusive; . = no result given; ! = not active in a repeat. Only some compounds are listed: those with a hit (about 6.1% of all), similar ones and a draw of the others.

SMILES | D3 antag | D1 ag | ERG-DNA inh | D1 antagonist | DRD3 agonist | D1 PAM
CC(C)(C)c1ccc(C(=O)CS(=O)(=O)c2ccccc2)cc1 | 0 | 6 | 2% | -38* | -6 | -6
COc1cc(C(=O)N2CCSCC2)ccc1OC1CCN(C(C)=O)CC1 | 8 | 2 | 8% | -1 | -4 | -3
Cc1ccc(C2CC(c3ccco3)=NN2S(C)(=O)=O)cc1 (stereo not drawn) | 23 | 1 | 3% | -35* | -9 | -3
CN1c2ccccc2C(O)=C(C(=S)Nc2ccc(Cl)cc2)S1(=O)=O | -87* | 5 | -11% | -17 | 4 | -5
O=C(N/C(=C/C=C/c1ccccc1)C(=O)N1CCOCC1)c1ccccc1Br | -6 | 1 | -17% | 7 | -4 | 8
Cc1cc(C)cc(NC(=O)CCCCCN2C(=O)[C@@H]3Cc4ccccc4CN3C2=O)c1 | 1 | 0 | 6% | -40* | -11 | -4
CC(COc1ccccc1)N1CCC(CO)(Cc2ccccc2)CC1 (stereo not drawn) | -89* | 14 | 6% | 20 | -9 | -2
Cc1ccc2c(c1)c1c3n2CCCN(Cc2ccccc2)C3CCC1 (stereo not drawn) | -4 | -1 | 13% | 22 | -18 | 1
COc1ccc(-c2nnc(SCC(=O)N3CCN(c4ccccc4)CC3)o2)cc1OC | 9 | 0 | -9% | -17 | -4 | -1
Cc1cccc(/C=N/NC(=O)C2CCCNC2=O)c1 (stereo not drawn) | 2 | 2 | 5% | -85* | 8 | -4
Cc1cc(C(=O)N2CCCC(N3CCN(c4cccc(C(F)(F)F)c4)CC3)C2)n[nH]1 (stereo not drawn) | 0 | 3 | -3% | -50* | -3 | 0
O=C(Nc1ccccc1C(F)(F)F)c1ccc(CN2CCC(Cc3ccccc3)CC2)cc1 | -52* | 3 | 12% | -8 | -17 | -4
CN1CCS/C1=C/C=C1\SC(=S)N(CC(=O)O)C1=O | -30 | 42* | 38% | 9 | -14 | -4
COc1ccccc1N1CCN(CC(O)COCCOc2ccc(Br)cc2)CC1 (stereo not drawn) | -86* | 16 | -3% | -63* | -12 | -18
Cc1cccc(C)c1NC(=S)NN1CCN(C)CC1 | 0 | 3 | -1% | 9 | 3 | -4
CCOC(=O)[C@]12CCC=C1N(Cc1ccccc1)C(=O)[C@H](CC(=O)N1CCSCC1)C2 | 8 | . | . | . | 1 | .
c1coc(CNC2CCCCCCC2)c1 | -21 | 3 | 2% | -48* | 0 | -2
CCN(CC)CCNC(=O)c1ccc(NC(=O)c2ccc(Cl)c(S(=O)(=O)N3CCCCCC3)c2)cc1 | ? | 3 | -3% | -47* | -35 | -17
CCCC(=O)NC(c1ccc(OC)cc1)c1c(O)ccc2ccccc12 (stereo not drawn) | ? | 3 | 0% | 5 | -11 | -4
Cn1c(=O)oc2cc(S(=O)(=O)NCCN3CCCCCC3)ccc21 | 2 | 1 | -1% | -9 | 0 | -1
COc1ccc(CNc2nc3ccccc3n2CCN2CCCCC2)c(OC)c1 | ? | 13 | 2% | -41* | -15 | -9
CCCCO | . | . | . | . | 68* | .
CC(NC(=O)C1CCCC1)c1ccc(Br)cc1 (stereo not drawn) | -17 | 5 | 17% | -3 | 20 | 4
CCc1nc2ccc(C(=O)NCCNC(C)=O)cn2c1N(C)CCCc1ccccc1 | -9 | . | . | . | 1 | .
COc1ccc(N2CCN(CCCNC(=O)C3COc4ccc(OC)cc4C3)CC2)cc1 (stereo not drawn) | . | 7 | 1% | -16 | 7 | -2
SMILES | D3 antag | D1 ag | ERG-DNA inh | D1 antagonist | DRD3 agonist | D1 PAM
COc1cccc(CNC(=O)CCNS(=O)(=O)c2cccc3nsnc23)c1 | 11 | 1 | 3% | -73*! | 0 | -1
CC1CCc2c(sc(NC(=O)CN3CCN(C(=O)c4ccco4)CC3)c2C#N)C1 (stereo not drawn) | 6 | 6 | -3% | -31* | 6 | -4
CC(C)[C@H](CN1CCC[C@H]1CN1C(N)=NC[C@@H]1Cc1ccccc1)N1C[C@@H](Cc2ccccc2)N(CCc2ccc(Cl)c(Cl)c2)C1=N | -29 | . | 13% | . | -11 | .
CN1CCN(CCCCC(=O)c2ccccc2)CC1 | -8 | 1 | -3% | 19 | -9 | -6
COc1ccccc1OCCNC(=O)C1CC(=O)N(c2ccccc2OC)C1 (stereo not drawn) | 4 | 5 | 0% | 9 | 14 | .
Cc1cccc(C)c1NC(=O)CSc1n[nH]c(=O)n1C1CC1 | 0 | . | 1% | . | 0 | .
COCCCNC(=O)c1sc2nc(C)c(C(=O)Nc3ccc(C)cc3C)c(-c3ccc(Cl)cc3)c2c1N | . | 5 | -1% | -5 | 6 | 0
CCCCCCSc1cccc(-c2nc3ccccn3c2NCc2ccccc2)c1 | 178 | . | -7% | . | 96*! | .
COc1ccc(N2CCN(CC(O)COc3ccc4c(c3)CCC4)CC2)cc1 (stereo not drawn) | -79* | 4 | 3% | 13 | 0 | 1
Cc1ccc(/C=[N+](\[O-])c2ccc(N(C)C)cc2)c2nsnc12 | ? | 37* | 11% | -5 | -6 | 3
Cc1coc(C)c1C(=O)CC1(O)C(=O)N(CCc2ccccc2)c2ccccc21 (stereo not drawn) | -12 | 2 | 7% | -7 | -2 | 0
O=c1cc(CSc2ccc(Cl)cc2)nc(-c2ccccn2)[nH]1 | -53* | 1 | -1% | 4 | -13 | 5
O=C(Nc1ccc(OC(F)(F)F)cc1)N1CCN(c2ccnc3cc(Cl)ccc23)CC1 | -16 | 10 | -8% | -41* | 6 | -12
O=C(Nc1ccc(Cl)cc1)N(Cc1cccnc1)Cc1ccco1 | 4 | 1 | . | -19 | -7 | -4
c1ccc2c(NC3CCCC3)nnc(NC3CCCC3)c2c1 | -71* | -2 | -10% | -15 | 1 | -10
CCc1nn(C(C)C(=O)NCCN2CCN(c3cccc(C)c3C)CC2)c(=O)c2cc3occc3n12 (stereo not drawn) | -59* | 5 | 1% | -18 | -9 | -8
NS(=O)(=O)c1ccc(CCNCC#Cc2ccccc2)cc1 | -23 | 8 | 2% | 2 | -14 | 3
CCOC(=O)c1cnc2ccc(OCC)cc2c1N1CCN(c2ccccc2)CC1 | -65* | 4 | 7% | 11 | -1 | 7
O=C(c1ccccc1)c1coc2ccc(O)c(Cl)c12 | -52* | 111* | -5% | 75 | -2 | 5
COc1ccc(Br)cc1CN1CCN(C(=O)c2cccc(F)c2)CC1 | -9 | 5 | -4% | -3 | -13 | -3
COc1ccc(C2=C(Nc3ccccc3)c3ccccc3C2=O)cc1 | -25 | 4 | -23% | -35* | 15 | -3
O=c1cc(CN2CCOCC2)c2ccccc2o1 | 21 | . | . | . | 43* | .
Cc1ccc(CN2C3=NCCCN3c3ccccc32)cc1 | 0 | 4 | -2% | 0 | -4 | -2

Screening results from PubChem.
